Inconclusive results are not listed. The source made the active and inactive calls. Calls follow the shape of the dose curve; as a rule, active = well fitted inhibition curve with a large enough effect; inconclusive = small, poorly fitted or top-dose-only effect; inactive = flat fitted curve, though single readings scatter.
Experiments:
Assay in all cases: qHTS profiling for inhibitors of Plasmodium falciparum proliferation (AID 504749); also: nearly all actives have a fitted effect of over 60% in size
Conditions in all cases: P. falciparum in erythrocytes, SYBR Green DNA, 72 h
CP252 = test system: CP252
Method in brief: (§1)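 SYBR Green fluorescence (ex 485 nm, em 535 nm) reports parasite DNA after 72 h compound exposure of infected red cells at 0.3% parasitemia, 2.5% hematocrit; signal normalized to 0.29 uM artemisinin and vehicle wells.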

CP256 = test system: CP256
Method in brief: as §1

CP260 = test system: CP260
Method in brief: as §1

CP262 = test system: CP262
Method in brief: as §1

CP265 = test system: CP265
Method in brief: as §1

CP269 = test system: CP269
Method in brief: as §1

CP286 = test system: CP286
Method in brief: as §1

CP291 = test system: CP291
Method in brief: as §1

CP266 = test system: CP266
Method in brief: as §1

CP268 = test system: CP268
Method in brief: as §1

Measured: Potency
Potency is read from the fitted curve at half-maximal effect.

CC(=O)O[C@H]1C(=O)[C@@]2(C)[C@H]([C@H](OC(=O)c3ccccc3)[C@]3(O)C[C@H](OC(=O)[C@H](O)[C@@H](NC(=O)c4ccccc4)c4ccccc4)C(C)=C1C3(C)C)[C@]1(OC(C)=O)CO[C@@H]1C[C@@H]2O
active: CP252 178 nM | CP256 282 nM | CP260 355 nM | CP262 953 nM | CP265 891 nM | CP269 536 nM | CP286 178 nM | CP291 478 nM

CC[C@]1(O)CC2CN(CCc3c([nH]c4ccccc34)[C@@](C(=O)OC)(c3cc4c(cc3OC)N(C)[C@H]3[C@@](O)(C(=O)OC)[C@H](OC(C)=O)[C@]5(CC)C=CCN6CC[C@]43[C@@H]65)C2)C1 (stereo partly drawn)
active: CP252 3550 nM | CP256 2510 nM | CP260 158 nM | CP262 1070 nM | CP265 3980 nM | CP266 3790 nM | CP268 6750 nM | CP269 1900 nM | CP286 158 nM | CP291 1900 nM

Source: PubChem BioAssay (NCATS)
